The supplement of paper PMC12669032

Assays:
Test in all cases: growth AUC relative to DMSO control (median of replicates) (fraction); higher = more growth (less inhibition), active = hit call of the paper
Details in all cases: 20 µM; 24 h;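 active = AUC reduced over 20% with Padj below 0.05 in at least 2 of 3 replicates; inactive = otherwise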
[1] = system: Akkermansia muciniphila
In short: (§1)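 In round-bottom 96-well plates sealed with pierced gas-permeable seals, gut bacterial monocultures in mGAM were grown anaerobically at 37 °C from OD600 0.05 with 20 µM compound (1% DMSO). OD600 readings were taken hourly for 24 h, and the minimum OD was set to 0. Area under the growth curve was then normalised to the plate median of solvent-only wells, or to row and column medians on the industrial chemical plate. The value given is the median of three biological replicates grown on separate days.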

[2] = system: Bacteroides caccae
In short: as §1

[3] = system: Bacteroides clarus
In short: as §1

[4] = system: Bacteroides dorei
In short: as §1

[5] = system: Bacteroides stercoris
In short: as §1

[6] = system: Bacteroides thetaiotaomicron
In short: as §1

[7] = system: Bacteroides uniformis
In short: as §1

[8] = system: Bifidobacterium longum subsp. longum
In short: as §1

[9] = system: Clostridium difficile
In short: as §1

[10] = system: Collinsella aerofaciens
In short: as §1

[11] = system: Coprococcus comes
In short: as §1

[12] = system: Escherichia coli ED1a
In short: as §1

[13] = system: Escherichia coli IAI1
In short: as §1

[14] = system: Eubacterium rectale
In short: as §1

[15] = system: Fusobacterium nucleatum subsp. animalis
In short: as §1

[16] = system: Lactobacillus gasseri
In short: as §1

[17] = system: Lactobacillus paracasei
In short: as §1

[18] = system: Odoribacter splanchnicus
In short: as §1

[19] = system: Parabacteroides distasonis
In short: as §1

[20] = system: Parabacteroides merdae
In short: as §1

Measured: growth AUC

CCOP(=S)(NC(C)CC)Oc1cc(C)ccc1[N+](=O)[O-] (stereo not given)
inactive: [1] 0.974 | [2] 0.947 | [3] 0.946 | [4] 1.01 | [5] 0.865 | [6] 0.955 | [7] 0.917 | [8] 0.965 | [9] 1.03 | [10] 0.985 | [11] 0.967 | [12] 0.97 | [13] 0.964 | [14] 0.919 | [15] 0.865 | [16] 0.974 | [17] 0.984 | [18] 0.904 | [20] 0.967
active: [19] 0.733

COc1nn(CSP(=S)(OC)OC)c(=O)s1
inactive: [1] 1.01 | [2] 1.01 | [3] 1.02 | [4] 0.992 | [5] 1.04 | [6] 1.04 | [7] 1.02 | [8] 1.02 | [9] 0.996 | [10] 1.03 | [11] 1.06 | [12] 1 | [13] 1 | [14] 1.08 | [15] 1.01 | [16] 0.987 | [17] 1.01 | [18] 1.08 | [19] 1 | [20] 1.04

CCOP(=S)(OCC)Oc1nc(Cl)n(C(C)C)n1
inactive: [1] 1.04 | [2] 0.932 | [3] 1.02 | [4] 1.01 | [5] 1.14 | [6] 1.01 | [7] 0.972 | [8] 0.964 | [9] 0.982 | [10] 1.02 | [11] 0.986 | [12] 1 | [13] 0.999 | [14] 0.886 | [15] 1.16 | [16] 0.952 | [17] 0.954 | [18] 0.991 | [19] 0.917 | [20] 0.974

O=CNC(N1CCN(C(NC=O)C(Cl)(Cl)Cl)CC1)C(Cl)(Cl)Cl (stereo not given)
active: [15] 0.658
inactive: [1] 1.13 | [2] 0.947 | [3] 0.923 | [4] 0.849 | [5] 0.879 | [6] 0.919 | [7] 0.985 | [8] 1.08 | [9] 0.957 | [10] 0.938 | [11] 0.946 | [12] 0.975 | [13] 0.935 | [14] 0.881 | [16] 0.873 | [17] 1.06 | [18] 1.01 | [19] 0.914 | [20] 0.948

CCOC(=O)Nc1cccc(OC(=O)Nc2ccccc2)c1
inactive: [1] 0.899 | [2] 1.06 | [3] 0.961 | [4] 1 | [5] 0.889 | [6] 0.998 | [7] 0.95 | [8] 0.944 | [9] 0.986 | [10] 0.977 | [11] 0.933 | [12] 1.01 | [13] 1.03 | [14] 0.901 | [15] 0.894 | [16] 1.24 | [17] 0.908 | [18] 0.986 | [19] 0.967 | [20] 0.949

O=C(O)c1ccc(Cl)nc1
inactive: [1] 0.953 | [2] 0.985 | [3] 1.02 | [4] 0.985 | [5] 1.08 | [6] 1.01 | [7] 1.04 | [8] 0.902 | [9] 1.03 | [10] 0.999 | [11] 0.946 | [12] 1.01 | [13] 0.967 | [14] 1.05 | [15] 1.1 | [16] 1.15 | [17] 0.974 | [18] 0.968 | [19] 1.02 | [20] 1.01

CNC(=O)Oc1ccccc1OC(C)C
inactive: [1] 0.914 | [2] 0.993 | [3] 0.977 | [4] 1.01 | [5] 1.01 | [6] 0.975 | [7] 0.979 | [8] 0.996 | [9] 0.986 | [10] 0.955 | [11] 0.974 | [12] 0.986 | [13] 0.982 | [14] 0.952 | [15] 0.994 | [16] 0.892 | [17] 0.982 | [18] 1.02 | [19] 1.01 | [20] 0.981

Nc1cnn(-c2ccccc2)c(=O)c1Cl
inactive: [1] 0.895 | [2] 1.01 | [3] 0.992 | [4] 0.995 | [5] 1.12 | [6] 1.01 | [7] 0.997 | [8] 0.936 | [9] 1.03 | [10] 1 | [11] 1.02 | [12] 1.03 | [13] 1 | [14] 1.03 | [15] 1.05 | [16] 1.07 | [17] 1.07 | [18] 0.949 | [19] 0.996 | [20] 0.997

CC(Oc1ccc(Oc2ccc(Cl)cc2Cl)cc1)C(=O)O (racemic)
inactive: [1] 0.812 | [2] 0.991 | [3] 0.875 | [4] 0.997 | [5] 0.851 | [6] 0.989 | [7] 0.98 | [8] 0.903 | [9] 1.02 | [10] 0.995 | [11] 0.943 | [12] 0.974 | [13] 1.02 | [14] 0.988 | [15] 0.961 | [16] 1.16 | [17] 0.999 | [18] 1.09 | [19] 1.06 | [20] 0.956

COC[C@H](C)N(C(=O)CCl)c1c(C)csc1C
inactive: [1] 1.08 | [2] 1 | [3] 0.983 | [4] 0.951 | [5] 0.95 | [6] 1 | [7] 0.981 | [8] 1.04 | [9] 0.976 | [10] 1 | [11] 1 | [12] 0.985 | [13] 0.981 | [14] 1.17 | [15] 0.988 | [16] 0.922 | [17] 0.95 | [18] 0.976 | [19] 0.963 | [20] 0.956
